A selection: hits, their analogues and other compounds. The true share with any hit is near 0.5%.
RGS4 inh: human RGS4 inhibition. 390,000 compounds, 0.039% hits. AID 504845. Transcreener GDP fluorescence polarization, RGS4-accelerated GTP hydrolysis. P49798. Potency, µM (highest dose often 114 µM), inactives show at the top dose activity change, negative = inhibition, usual class: inhibitors; also: potency is read from the fitted curve at half-maximal effect; % is scaled to controls: 0 for no effect and ±100 for the full control effect; nearly all actives have a fitted effect of over 75% in size
Target sequence (P49798 whole entry, looked up): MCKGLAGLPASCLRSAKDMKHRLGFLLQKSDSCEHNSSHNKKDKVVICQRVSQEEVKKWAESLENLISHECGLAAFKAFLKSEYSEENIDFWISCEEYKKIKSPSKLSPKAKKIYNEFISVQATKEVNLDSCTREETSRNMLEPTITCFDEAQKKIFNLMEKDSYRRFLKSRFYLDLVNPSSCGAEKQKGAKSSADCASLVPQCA
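MLSMR compounds (23 nl, pin-transferred) preincubated 10 min at room temperature with a 500nM (2x) first reagent, then RGS4 at 900nM (2x) plus Transcreener GDP mix added; fluorescence polarization (620/688 nm) read before and after 90 min at 30 °C.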
TRPML1 agonist: activates the human TRPML1 channel; activation, % (concentration not given with the values); TRPML1-expressing cells, Ca2+ dye fluorescence, FDSS; 410,000 compounds, 0.12% hits; Q9GZU1; in the data active = activation above about 50%; inconclusive = mostly about 30% to 49%; also: 0% is about no effect
Target sequence (Q9GZU1 whole entry, looked up): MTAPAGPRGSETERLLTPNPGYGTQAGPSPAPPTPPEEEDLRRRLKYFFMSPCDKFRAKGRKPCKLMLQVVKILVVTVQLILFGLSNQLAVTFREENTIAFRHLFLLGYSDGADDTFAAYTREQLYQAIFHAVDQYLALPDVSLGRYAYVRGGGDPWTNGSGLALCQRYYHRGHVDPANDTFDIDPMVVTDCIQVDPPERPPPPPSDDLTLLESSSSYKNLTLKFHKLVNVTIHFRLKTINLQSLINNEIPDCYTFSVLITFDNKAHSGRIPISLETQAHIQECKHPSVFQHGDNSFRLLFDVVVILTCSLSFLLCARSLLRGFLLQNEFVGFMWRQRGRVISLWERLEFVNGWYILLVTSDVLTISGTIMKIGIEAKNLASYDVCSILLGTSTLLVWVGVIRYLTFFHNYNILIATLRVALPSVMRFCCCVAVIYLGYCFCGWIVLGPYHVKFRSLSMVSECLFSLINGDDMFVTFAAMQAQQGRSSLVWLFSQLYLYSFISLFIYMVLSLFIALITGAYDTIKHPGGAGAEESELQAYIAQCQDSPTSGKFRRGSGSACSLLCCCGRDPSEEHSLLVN
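Cells: TRPML1-DL, 1X Tet inducer, ~16 h at 37 degrees C/5% CO2. Dye: ABD Ca8 no-wash + quencher, 45-90 min RT. Read: 10 s baseline, compound add, 110 s agonist phase; 54-4 EC80 (4uM final), 110 s antagonist phase.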
AT treatment: potential ataxia-telangiectasia treatments restoring KAP-1 phosphorylation. F2112 A-T fibroblasts, KAP-1 phosphorylation AlphaLISA; neocarzinostatin DNA damage 30 min before lysis. Potency, µM (highest dose often 57.5 µM), without a hit: at the highest dose activation, hits mostly activators. 320,000 compounds, 0.19% hits. AID 485349; also: potency is read from the fitted curve at half-maximal effect; % of control where 0% means no effect; nearly all actives have a fitted effect of over 45% in size
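hTERT-immortalized A-T patient fibroblasts (F2112), 500 cells/well in OPTI-MEM, 1% FBS, got compounds for 60 min, then NCS for 30 min at 37C. Lysates were then assayed for phospho-KAP-1 by AlphaLISA (anti-pKAP1 donor, anti-KAP1 acceptor beads), 6 hr at 25C.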
TRPML1 inh: inhibitors of human TRPML1 channel | TRPML1-inducible cells, Ca2+ dye fluorescence, FDSS; hits give low values; inhibition of EC80 agonist-evoked calcium signal | 390,000 compounds, 0.02% hits | activity change, negative = inhibition, % (concentration not given with the values) | Q9GZU1; in the data active = activity change below about -50%; inconclusive = between about -30% and that limit;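 also: stimulus is agonist 54-4 at its EC80 concentration; % is scaled to controls: 0 for no effect and ±100 for the full control effect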
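TRPML1-DL cells, Tet-induced overnight (~16 h, 37 °C) at 1,500 cells/well, were loaded with Ca8 no-wash dye plus quencher for 45-90 min at room temperature. Compounds were pinned during FDSS kinetic reading; agonist 54-4 at EC80 (4 uM final) then added.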
TRPV1 potentiator: human TRPV1 potentiation; Q8NER1; TRPV1-expressing cells, Fluo-8 calcium influx, capsaicin EC20 potentiation; potentiation, % at 8.33 µM; 320,000 compounds, 0.02% hits; AID 540277; in the data active = potentiation above about 80%; inconclusive = between about 30% and that limit; also: 0% is about no effect
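Fluo-8 calcium influx in TRPV1-expressing cells, kinetic read (ex 480/em 520 nm). Compound added and read 3 min for agonist activity, followed by capsaicin at EC20 final and 2 min further read for enhancement.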
TRPV1 ag: human TRPV1 agonism; TRPV1-expressing cells, Fluo-8 calcium influx, agonist mode; 320,000 compounds, 0.19% hits; activation, % at 8.33 µM; Q8NER1; in the data active = activation above about 80%; inconclusive = between about 30% and that limit; also: 0% is about no effect
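TRPV1-expressing cells were cultured overnight at 35.5C and loaded with Fluo-8 calcium dye for 40 to 90 min at room temperature. After a 10 s baseline, compound was added and calcium influx was read kinetically for 3 min (ex 480/em 520 nm).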
* = called active by the depositor; ? = inconclusive; / = no result shown; ! = not active in a repeat; [ ] = remark or other dose. Unless noted, calls follow the shape of the dose curve; as a rule, active = well fitted curve in the direction sought with a large enough effect; inconclusive = small, poorly fitted or top-dose-only effect, or another doubt; inactive = no such curve, though single readings can be large; an effect the other way counts as inactive or inconclusive.

SMILES	RGS4 inh	TRPML1 agonist	AT treatment	TRPML1 inh	TRPV1 potentiator	TRPV1 ag
Nc1cccc(N2C(=O)c3cccc4c(N)ccc(c34)C2=O)c1	-0.9%	55.4*	-6.1%	-22.8	-6.5	26.4
CC(=O)Oc1ccc(C(=O)OCC(=O)c2c(N)n(C)c(=O)n(C)c2=O)cc1OC(C)=O	-21.5%	0.4	0.0%	-5.1	6.1	-1.5
CCN(CC)C1=CC2=CC(=C(C#N)C#N)CCC2CC1 (stereo unspecified)	6.4%	105.4*	6.4%	?	7.3	0.0
CCCC1=NN(C(=O)Cc2ccc([N+](=O)[O-])cc2)C(O)(C(F)(F)F)C1 (stereo unspecified)	-46.4%	1.1	-4.5%	23.0	-11.4	-3.0
Cc1ccccc1C(=O)Nc1nnc(-c2ccc(C(C)(C)C)cc2)s1	7.3%	0.9	-6.1%	6.6	82.7*	-3.5
Cc1cccc(N2C(=O)c3cccc4c(N(C)CCO)ccc(c34)C2=O)c1	-26.4%	76.6*	-17.8%	-1.4	0.2	1.1
O=C(O)c1ccc2c3c(cccc13)C(=O)N(c1ccccc1)C2=O	13.2%	1.1	-1.5%	-7.2	0.4	2.0
Cn1nccc1C(=O)NC1CCCc2c1cnn2-c1ccc(C(C)(C)C)cc1 (stereo unspecified)	-12.4%	-0.4	20.5%	33.9	4.3	81.0*
CCN1C(=O)c2cccc3c(Cl)ccc(c23)C1=O	1.4%	-1.3	1.3%	-7.3	-2.6	2.5
NC(=O)C1=CN(C2OC(COP(=O)(O)OP(=O)(O)OC[C@H]3O[C@@H](n4cnc5c(N)ncnc54)[C@H](OP(=O)(O)O)[C@@H]3O)C(O)C2O)C=CC1 (stereo partly specified)	13.4µM*	/	/	/	/	/
CCCOc1ccc(OCCOCCNCc2ccccc2)cc1	12.1%	0.2	-6.5%	3.6	10.5	0.6
O=c1cc(N2CCCCC2)c(-c2ccccc2)nn1Cc1ccccc1	-15.2%	2.7	8.3%	-8.0	2.1	81.0*
COc1ccc(Cn2nc(-c3ccccc3)c(N3CCCCC3)cc2=O)cc1	11.6%	1.4	8.6%	1.4	14.2	85.0*
CC[n+]1c(/C=C/C=C2/N(C)c3ccccc3C2(C)C)sc2ccccc21	21.2µM*	/	/	/	/	/
O=C(C1CCN(S(=O)(=O)N2CCOCC2)CC1)N1CCN(Cc2ccccc2)CC1	-2.9%	0.3	3.4%	-2.9	4.0	-1.0
COc1cc(Cl)c(C)cc1NC(=O)Cc1ccc(OC)c(OC)c1	-27.5%	2.5	3.2%	4.5	-24.3	89.2*
Cc1ccc(NC(=O)Nc2cccnc2)cc1NC(=O)Nc1cccnc1	-4.2%	5.9	1.26µM*	14.7	-3.2	0.3
COc1ccc(CC(=O)Nc2cccc3ncccc23)cc1OC	3.0%	0.3	10.2%	16.9	-6.2	5.4
Cc1ccc2nc(NC(=O)CS(=O)(=O)Cc3ccccc3)sc2c1	22.8%	0.9	-1.4%	-10.9	-0.1	84.6*
Cc1ccc(C)c(N2CCN(S(=O)(=O)c3c(C(=O)N4CCC(C)CC4)c(C)n(C)c3C)CC2)c1	10.2%	54.9*	/	-12.7	/	/
O=C(c1cc(-c2cccc(Cl)c2)on1)N1CCCC1	0.1%	0.3	0.3%	-19.7	1.9	20.3
O=c1oc2cc(O)ccc2cc1-c1nc2c(s1)CCc1ccccc1-2	-12.5%	83.4*	17.8µM*	-6.3	-12.6	83.3*
Cc1ccc(C(=O)O/N=C/c2c(N3CCOCC3)n(C)c3ccccc23)cc1	-9.7%	1.0	9.2%	2.0	-7.6	6.1
CCOC(=O)[C@H]1[C@H]2COc3ccc(C)cc3[C@@H]2N2C(=O)c3ccc(Cl)cc3NC(=O)[C@@]12C	34.3%	0.9	3.4%	-4.4	/	/
Cc1ccc(C(=O)NCC(c2cccnc2)N2CCc3ccccc3C2)cc1C (stereo unspecified)	-2.1%	-0.5	/	-1.8	/	/
SMILES	RGS4 inh	TRPML1 agonist	AT treatment	TRPML1 inh	TRPV1 potentiator	TRPV1 ag
O=C1N/C(=N\S(=O)(=O)c2ccccc2)S/C1=C\c1cc([N+](=O)[O-])ccc1O	-10.7%	51.1*	0.3%	2.0	-0.5	29.0
CC(C)CCN1C(=O)c2cccc3c(N)ccc(c23)C1=O	-16.5%	88.6*	/	-12.2	/	/
CSc1nc(N)c2ncn([C@@H]3O[C@H](COP(=O)(O)OP(=O)(O)O)C(O)[C@H]3O)c2n1 (stereo partly specified)	0.532µM*	/	/	/	/	/
Cc1n[nH]c(=O)n1-c1ccc(C(C)(C)C)cc1	-40.6%	0.3	0.4%	7.2	2.2	-1.2
CC(C)c1nnc(N2C(=O)C(O)=C(C(=O)c3cccs3)C2c2ccccc2)s1 (stereo unspecified)	4.8%	?	-3.7%	9.1	-5.0	103.4*
Cc1cc(C)cc(NC(=O)CSc2oc(-c3ccco3)nc2S(=O)(=O)c2ccccc2)c1	-13.2%	0.2	/	-16.8	/	/
COc1ccc(C2C(C(=O)c3cccs3)=C(O)C(=O)N2c2nnc(C)s2)cc1OC (stereo unspecified)	-11.8%	19.6	-5.2%	-10.7	-21.8	28.0
COc1ccc(NC(=O)CCN2CCN(c3ccc(F)cc3)CC2)cc1	10.7%	0.4	1.7%	-6.1	0.2	11.4
CCN(CC)c1ccc(/C=C/C(=O)C2C(=O)C=C(C)OC2=O)cc1 (stereo unspecified)	-41.4%	127.3*	-2.4%	-12.1	12.0	93.5*
CC(=O)N1CCOc2ccc(S(=O)(=O)N3CCC(C)CC3)cc21	0.3%[56.9 µM]	0.2	0.8%	-59.2*	14.7	-2.9
Cc1cccc(C(=O)Nc2c(C(=O)N3CCN(c4ccc(F)cc4)CC3)oc3ccccc23)c1	-7.7%	4.1	/	-7.4	/	/
O=C(Nc1ccc(Cl)cc1)Nc1nc(-c2ccccc2O)cs1	-0.7%	-0.4	39.8µM*	-2.1	5.9	?
CCCCC/C=C\C/C=C\CCCCCCCC(N)=O	23.8µM*	/	/	/	/	/
C/C(=N\O)C(C)(C)NC(=O)Nc1ccc(Cl)cc1	-16.4%	0.5	2.6%	-23.6	-15.1	14.2
CC(C)C(NC(=O)c1ccc(Br)cc1)C(=O)NC1=NCCS1 (stereo unspecified)	26.7%	0.2	0.7%	10.6	-2.0	9.9
COc1cc2c(c(OC)c1)C(c1cccc(F)c1F)CC(=O)N2 (stereo unspecified)	-9.0%	57.2*	/	-13.2	/	/
C=C(C)c1cccc(C(C)(C)NC(=O)NC2CCN(Cc3ccccc3)CC2)c1	-2.2%	0.3	-1.8%	-0.1	1.3	1.2
CCOC(=O)N1CCN(C(=O)/C=C/c2ccc3c(c2)OCO3)CC1	-13.4%	-0.9	2.3%	5.6	-6.8	4.9
C/C(=N\Nc1ccc2nncn2n1)c1ccc(Br)s1	-6.9%	2.0	11.2%	-10.4	-9.7	95.8*
CCOc1ccc(NC(=O)CSC2=Nc3ccccc3C3=NC(CCC(=O)NCc4ccco4)C(=O)N23)cc1 (stereo unspecified)	20.3%	0.9	/	-6.1	/	/

Bioassay records deposited in PubChem BioAssay by National Center for Advancing Translational Sciences (NCATS).
